Results from PubChem BioAssay AID1159580 (chemical genetic matrix, 2015).
In all, about 5,500 compounds went through this assay and about 2,000 (36%) were called active. Another 18% or so got no clear call; they are omitted. No stated cut-off is given here; in the data, active means normalized growth mostly below about 0.91 (no sharp cut-off); inconclusive means no clear call, values can overlap the other calls; inactive means mostly above about 0.92. The list shows a part of the results.

Assay: chemical genetic growth profiling, strain panel (AID 1159580);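 further: tested at 20 µM; growth read once vehicle control cultures reached saturation at 30 °C; 1 = growth at the plate median or of vehicle wells; lower values mean less growth of the strain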
Conditions: growth OD

Measured: normalized growth

CC(C)[C@]12O[C@H]1[C@@H]1O[C@@]13[C@@]1(C)CCC4=C(COC4=O)[C@@H]1C[C@@H]1O[C@@]13C2=O
inactive: S. cerevisiae deletion strains, locus YAL013W, strain DEP1, hits give low values 1.01 | S. cerevisiae deletion strains, locus YBR021W, strain FUR4, hits give low values 0.991 | S. cerevisiae deletion strains, locus YBR229C, strain ROT2, hits give low values 1.01 | S. cerevisiae deletion strains, locus YCL029C, strain bik1, hits give low values 0.998 | S. cerevisiae deletion strains, locus YDL035C, strain GPR1, hits give low values 1.01 | S. cerevisiae deletion strains, locus YDL074C, strain BRE1, hits give low values 1.03 | S. cerevisiae deletion strains, locus YDL101C, strain DUN1, hits give low values 1.02 | S. cerevisiae deletion strains, locus YDL134C, strain PPH21, hits give low values 1.01 | S. cerevisiae deletion strains, locus YDL185W, strain tfp1, hits give low values 1 | S. cerevisiae deletion strains, locus YDL192W, strain arf1, hits give low values 0.994 | S. cerevisiae deletion strains, locus YDR101C, strain arx1, hits give low values 0.977 | S. cerevisiae deletion strains, locus YDR150W, strain NUM1, hits give low values 1.02 | S. cerevisiae deletion strains, locus YDR162C, strain NBP2, hits give low values 1.02 | S. cerevisiae deletion strains, locus YDR318W, strain mcm21, hits give low values 0.979 | S. cerevisiae deletion strains, locus YDR388W, hits give low values 0.996 | S. cerevisiae deletion strains, locus YDR502C, strain sam2, hits give low values 1.01 | S. cerevisiae deletion strains, locus YEL061C, strain CIN8, hits give low values 1.01 | S. cerevisiae deletion strains, locus YER110C, hits give low values 0.987 | S. cerevisiae deletion strains, locus YER155C, strain BEM2, hits give low values 1.02 | S. cerevisiae deletion strains, locus YER167W, strain BCK2, hits give low values 1.01 | S. cerevisiae deletion strains, locus YGL078C, strain dbp3, hits give low values 1.01 | S. cerevisiae deletion strains, locus YGL086W, strain mad1, hits give low values 0.988 | S. cerevisiae deletion strains, locus YGL248W, strain PDE1, hits give low values 1.01 | S. cerevisiae deletion strains, locus YGR078C, strain PAC10, hits give low values 1.02 | S. cerevisiae deletion strains, locus YGR135W, strain pre9, hits give low values 0.995 | S. cerevisiae deletion strains, locus YGR229C, strain SMI1, hits give low values 1.01 | S. cerevisiae deletion strains, locus YGR252W, strain gcn5, hits give low values 0.922 | S. cerevisiae deletion strains, locus YHR030C, strain SLT2, hits give low values 1.01 | S. cerevisiae deletion strains, locus YHR079C, strain IRE1 (second series), hits give low values 0.992 | S. cerevisiae deletion strains, locus YHR094C, strain hxt1, hits give low values 0.991 | S. cerevisiae deletion strains, locus YHR129C, strain ARP1, hits give low values 1.01 | S. cerevisiae deletion strains, locus YHR200W, strain rpn10, hits give low values 0.997 | S. cerevisiae deletion strains, locus YIL066C, strain RNR3, hits give low values 1 | S. cerevisiae deletion strains, locus YIL073C, strain SPO22, hits give low values 0.958 | S. cerevisiae deletion strains, locus YIL125W, strain kgd1, hits give low values 1.01 | S. cerevisiae deletion strains, locus YIR030C, strain dcg1, hits give low values 0.998 | S. cerevisiae deletion strains, locus YJL095W, strain BCK1, hits give low values 1 | S. cerevisiae deletion strains, locus YJL134W, strain LCB3, hits give low values 1.01 | S. cerevisiae deletion strains, locus YJL168C, strain set2, hits give low values 0.993 | S. cerevisiae deletion strains, locus YJL187C, strain SWE1 (second series), hits give low values 1.02 | S. cerevisiae deletion strains, locus YJR043C, strain POL32, hits give low values 0.987 | S. cerevisiae deletion strains, locus YJR075W, strain HOC1, hits give low values 1.02 | S. cerevisiae deletion strains, locus YKL009W, strain mrt4, hits give low values 0.994 | S. cerevisiae deletion strains, locus YKL068W, hits give low values 0.994 | S. cerevisiae deletion strains, locus YKL085W, strain MDH1 (second series), hits give low values 0.997 | S. cerevisiae deletion strains, locus YKL085W, strain MDH1, hits give low values 0.997 | S. cerevisiae deletion strains, locus YKL190W, strain CNB1, hits give low values 1.01 | S. cerevisiae deletion strains, locus YKR001C, strain vps1, hits give low values 0.997 | S. cerevisiae deletion strains, locus YLR039C, strain RIC1, hits give low values 1.01 | S. cerevisiae deletion strains, locus YLR058C, strain SHM2, hits give low values 1.01 | S. cerevisiae deletion strains, locus YLR102C, strain apc9, hits give low values 1 | S. cerevisiae deletion strains, locus YLR262C, strain YPT6, hits give low values 0.979 | S. cerevisiae deletion strains, locus YLR268W, strain sec22, hits give low values 0.984 | S. cerevisiae deletion strains, locus YLR330W, strain CHS5, hits give low values 1.01 | S. cerevisiae deletion strains, locus YLR342W, strain FKS1 (second series), hits give low values 0.978 | S. cerevisiae deletion strains, locus YLR371W, strain rom2, hits give low values 1 | S. cerevisiae deletion strains, locus YLR418C, strain cdc73, hits give low values 0.995 | S. cerevisiae deletion strains, locus YML016C, strain PPZ1, hits give low values 1.01 | S. cerevisiae deletion strains, locus YML032C, strain rad52, hits give low values 0.972 | S. cerevisiae deletion strains, locus YML124C, strain tub3, hits give low values 0.996 | S. cerevisiae deletion strains, locus YMR078C, strain ctf18, hits give low values 0.989 | S. cerevisiae deletion strains, locus YMR223W, strain ubp8, hits give low values 0.976 | S. cerevisiae deletion strains, locus YMR263W, strain SAP30, hits give low values 1.03 | S. cerevisiae deletion strains, locus YMR307W, strain GAS1, hits give low values 1.04 | S. cerevisiae deletion strains, locus YNL067W, strain RPL9B, hits give low values 1.02 | S. cerevisiae deletion strains, locus YNL128W, strain TEP1, hits give low values 1.03 | S. cerevisiae deletion strains, locus YNL153C, strain GIM3, hits give low values 1.03 | S. cerevisiae deletion strains, locus YNL233W, strain BNI4, hits give low values 1.04 | S. cerevisiae deletion strains, locus YNL250W, strain rad50, hits give low values 0.992 | S. cerevisiae deletion strains, locus YNL271C, strain bni1, hits give low values 0.998 | S. cerevisiae deletion strains, locus YNL298W, strain CLA4, hits give low values 1.01 | S. cerevisiae deletion strains, locus YNL307C, strain MCK1, hits give low values 0.983 | S. cerevisiae deletion strains, locus YNL322C, strain KRE1, hits give low values 1.01 | S. cerevisiae deletion strains, locus YNR052C, strain pop2, hits give low values 0.978 | S. cerevisiae deletion strains, locus YOL006C, strain TOP1, hits give low values 1.01 | S. cerevisiae deletion strains, locus YOL012C, strain htz1 0.999 | S. cerevisiae deletion strains, locus YOL147C, strain pex11, hits give low values 0.996 | S. cerevisiae deletion strains, locus YOR061W, strain CKA2, hits give low values 1.01 | S. cerevisiae deletion strains, locus YOR069W, strain VPS5, hits give low values 1.01 | S. cerevisiae deletion strains, locus YOR136W, strain idh2, hits give low values 0.99 | S. cerevisiae deletion strains, locus YOR144C, strain elg1, hits give low values 0.997 | S. cerevisiae deletion strains, locus YOR184W, strain ser1, hits give low values 0.966 | S. cerevisiae deletion strains, locus YOR316C, strain cot1, hits give low values 0.997 | S. cerevisiae deletion strains, locus YPL055C, strain LGE1, hits give low values 1.06 | S. cerevisiae deletion strains, locus YPL241C, strain CIN2, hits give low values 1.01 | S. cerevisiae deletion strains, locus YPR119W, strain clb2, hits give low values 0.999 | S. cerevisiae deletion strains, locus YPR141C, strain kar3, hits give low values 0.987 | S. cerevisiae deletion strains, locus YPR163C, strain tif3, hits give low values 1 | S. cerevisiae deletion strains, locus YPR167C, strain met16, hits give low values 0.99 | S. cerevisiae deletion strains, strain wtn01, hits give low values 1.02 | S. cerevisiae strains, strain wild type, hits give low values 1.01
